Test in all cases: NCI-60 one-dose screen, 48 h (100 = growth as untreated, 0 = no growth, -100 = all killed)
Common to all, as to conditions: 10 µM unless noted

The test system of experiment [1] is HCT-15 colon.
In experiment [2] the test system is HT29 colon.
The subject of experiment [3] is SNB-75 CNS.
The subject of experiment [4] is SNB-19 CNS.
For experiment [5], the system named is U251 CNS.
Experiment [6] concerns PC-3 prostate.
The subject of experiment [7] is SK-MEL-5 melanoma.
The test system of experiment [8] is UACC-62 melanoma.
Experiment [9] deals with LOX IMVI melanoma.
For experiment [10], the system named is SK-MEL-28 melanoma.
Experiment [11] has as its system SK-MEL-2 melanoma.
Experiment [12] deals with EKVX NSCLC.
The test system of experiment [13] is SN12C renal.
Experiment [14] concerns UO-31 renal.
Experiment [15] concerns TK-10 renal.
In experiment [16] the test system is ACHN renal.
In experiment [17] the test system is CAKI-1 renal.
The subject of experiment [18] is A498 renal.
Experiment [19] deals with CCRF-CEM leukemia.
The subject of experiment [20] is MOLT-4 leukemia.

The panel holds about 83,000 compounds, 20% with a hit somewhere; the sample as a whole holds those more often.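 Growth was measured after 48 h exposure to one concentration of compound in 96-well plates. Values under 10 count as active.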 A number with no mark means an inactive call. Active and inactive are the calls of the source.

Take `NS(=O)(=O)c1ccc(CCN2C(=O)c3cc(Cl)c(Cl)cc3C2=O)cc1`: the growth in experiment [1] was 103%; in experiment [2] it was 89.3%; in experiment [3], 98.3%; in experiment [4], 109%; in experiment [5], 102%; in [6] it was 99.2%. Besides, the growth in [7] was 105%; in [8] it was 103%; in [9], 98.2%; in experiment [10] it was 110%; in [11], 96.5%; in experiment [12] it was 103%. The growth in experiment [13] is 107%; in [14] it was 93%; in experiment [15], 88.5%; in experiment [16], 105%; in [17] it was 96.6%; in experiment [18], 104%. The results for the growth in experiment [19] and in experiment [20] were 98% and 92.4%, respectively.
As for `C[C@H]1[C@H](C)CC[C@]2(C(=O)Nc3ccc4ncccc4c3)CC[C@]3(C)C(=CC[C@@H]4[C@@]5(C)CCCNC(C)(C)[C@@H]5CC[C@]43C)[C@H]12`, the growth in [1] is -83.7% (active); in experiment [2] it was -88.5% (active); in experiment [3], 78.2%; in [4], -59.6% (active); in experiment [5] it was -86.3% (active); in experiment [6], -4.73% (active). For the same compound, the growth is -18.8% (active) in experiment [7]; -74.5% (active) in [8]; -89.7% (active) in experiment [9]; -67.3% (active) in [10]; 90.5% in [11]; 76.6% in [12]. Further, the growth in experiment [13] was -86.1% (active); in [14] it was -76.5% (active); in experiment [15], 102%; in experiment [16], -75.1% (active); in experiment [17], 26.7%; in experiment [18], 98.3%. In addition, the values for the growth in [19] and in experiment [20] were -25.5% (active) and -47.9% (active), respectively.
On to `CC(=O)[C@@H]1CC[C@]2(CO)CC[C@]3(C)[C@H](CC[C@@H]4[C@@]5(C)CCCNC(C)(C)[C@@H]5CC[C@]43C)[C@@H]12`, for which the growth was 81.5% in experiment [1]; 68.1% in experiment [2]; 86% in experiment [3]; 99.1% in [4]; 108% in experiment [5]; 86% in experiment [6]. The growth was 92.7% in experiment [7]; 94.7% in experiment [8]; 95.6% in [9]; 113% in experiment [10]; 105% in experiment [11]; 95.4% in [12]. In addition, the growth is 91.2% in experiment [13]; 84.4% in experiment [14]; 110% in experiment [15]; 107% in [16]; 97.1% in experiment [17]; 95.3% in experiment [18]. In addition, the results for the growth in [19] and in experiment [20] were 103% and 95.3%, respectively.
For the compound `CC[C@]12C=CCN3CC[C@@]4(c5cc(NC(=O)CCC(=O)O[C@H]6CC[C@H]7[C@@H]8CCC9=CC(=O)CC[C@@H]9[C@H]8CC[C@]67C)c(OC)cc5N(C)[C@H]4[C@@](O)(C(=O)OC)[C@@H]1OC(C)=O)[C@@H]32`, the growth was 62.2% in experiment [1]; 62.8% in experiment [2]; 68.6% in [3]; 85% in experiment [4]; 74.1% in experiment [5]; 53.6% in experiment [6]. For the same compound, the growth in [7] is 43.8%; in experiment [8], 64.1%; in experiment [9], 84.7%; in experiment [10] it was 91.7%; in experiment [11], 81.9%; in experiment [12], 73.4%. Moreover, the growth in experiment [13] was 81.5%; in experiment [14] it was 53.6%; in experiment [15], 97.4%; in [16] it was 87.2%; in experiment [17] it was 67.8%; in experiment [18], 71.6%. The growth in experiment [19] was 62.7%; in experiment [20], 40.3%.
As for `CCOC(=O)c1cc(C(=O)c2cc(OC)cc(OC)c2)n2ccc3ccccc3c12`, the growth in experiment [1] is 100%; in experiment [2], 101%; in experiment [3], -7.31% (active); in [4], 55.2%; in experiment [5], 81.8%; in [6], 99.4%. Moreover, the growth in experiment [7] is 100%; in experiment [8], 91.1%; in experiment [9], 88.9%; in [10], 107%; in [11] it was 102%; in experiment [12], 94.8%. Besides, the growth was 81.2% in [13]; 95.3% in experiment [14]; 99.8% in [15]; 84.2% in [16]; 84.5% in [17]; 89.3% in experiment [18]. Besides, the growth in experiment [19] was 102%; in experiment [20], 104%.
Consider `CCOC(=O)c1cc(C(=O)c2ccc(OC)c(OC)c2)n2ccc(/C=C/c3cc[n+](CC(=O)c4ccc(OC)c(OC)c4)cc3)cc12`, for which the growth was 104% in [1]; 95.5% in [2]; 79.4% in experiment [3]; 90.6% in [4]; 95.5% in [5]; 92.8% in [6]. The growth in [7] was 98%; in experiment [8], 96.6%; in experiment [9] it was 87.7%; in experiment [10], 104%; in experiment [11] it was 112%; in experiment [12], 99.6%. Further, the growth in experiment [13] was 86.8%; in experiment [14], 82.7%; in [15], 113%; in [16], 96.3%; in experiment [17] it was 96.2%; in [18] it was 95.6%. For the same compound, the growth was 85.7% in experiment [19] and 93.7% in experiment [20].
As for `O=C(O)c1ccc2c(c1)C(=O)N(Cc1ccccc1)C2=O`, the growth in experiment [1] is 99.9%; in experiment [2] it was 99.9%; in experiment [3], 94.2%; in experiment [4] it was 95.1%; in experiment [5], 92.7%; in experiment [6] it was 96.2%. Further, the growth in experiment [7] was 99.7%; in experiment [8] it was 97.9%; in [9], 95.7%; in experiment [10], 110%; in experiment [11], 106%; in [12], 99.8%. The growth is 98.2% in experiment [13]; 83% in [14]; 91.1% in experiment [15]; 99.9% in [16]; 99.3% in experiment [17]; 85.4% in experiment [18]. For the same compound, the growth is 92.6% in [19] and 98.5% in experiment [20].
`N#CC1C(C#N)C(C(=O)c2ccc(Br)cc2)N2c3ccccc3C=CC12` (stereo not given): the growth in experiment [1] was 23.7%; in experiment [2], 37.4%; in [3], 12%; in experiment [4], 80.4%; in [5], 84.6%; in experiment [6] it was 76.8%. Besides, the growth in experiment [7] is 61.3%; in experiment [8] it was 63%; in experiment [9] it was 78.7%; in experiment [10], 95.7%; in experiment [11], 104%; in [12], 63.9%. Further, the growth in [13] is 76.1%; in experiment [14], 48%; in experiment [15], 106%; in experiment [16], 89.4%; in [17], 50.7%; in experiment [18], 67.7%. The results for the growth in experiment [19] and in experiment [20] were 84.9% and 92.7%, respectively.

Source of the values: PubChem BioAssay (NCI).
